Most compounds without a hit are left out; they make up all but 10% or so of the library.
hNpr1 antagonist – human Npr1 receptor antagonism. P16066. HEK293 hNpr1 GloSensor cGMP, ANP-stimulated luminescence. Potency, µM (top dose mostly 46.3 µM), for the others: top-dose activity change, negative = inhibition, usual class: inhibitors. 76,000 tested, 1.6% active; calls by dose curve; also: nearly all actives have a fitted effect of over 60% in size
Target sequence (P16066 whole entry, looked up): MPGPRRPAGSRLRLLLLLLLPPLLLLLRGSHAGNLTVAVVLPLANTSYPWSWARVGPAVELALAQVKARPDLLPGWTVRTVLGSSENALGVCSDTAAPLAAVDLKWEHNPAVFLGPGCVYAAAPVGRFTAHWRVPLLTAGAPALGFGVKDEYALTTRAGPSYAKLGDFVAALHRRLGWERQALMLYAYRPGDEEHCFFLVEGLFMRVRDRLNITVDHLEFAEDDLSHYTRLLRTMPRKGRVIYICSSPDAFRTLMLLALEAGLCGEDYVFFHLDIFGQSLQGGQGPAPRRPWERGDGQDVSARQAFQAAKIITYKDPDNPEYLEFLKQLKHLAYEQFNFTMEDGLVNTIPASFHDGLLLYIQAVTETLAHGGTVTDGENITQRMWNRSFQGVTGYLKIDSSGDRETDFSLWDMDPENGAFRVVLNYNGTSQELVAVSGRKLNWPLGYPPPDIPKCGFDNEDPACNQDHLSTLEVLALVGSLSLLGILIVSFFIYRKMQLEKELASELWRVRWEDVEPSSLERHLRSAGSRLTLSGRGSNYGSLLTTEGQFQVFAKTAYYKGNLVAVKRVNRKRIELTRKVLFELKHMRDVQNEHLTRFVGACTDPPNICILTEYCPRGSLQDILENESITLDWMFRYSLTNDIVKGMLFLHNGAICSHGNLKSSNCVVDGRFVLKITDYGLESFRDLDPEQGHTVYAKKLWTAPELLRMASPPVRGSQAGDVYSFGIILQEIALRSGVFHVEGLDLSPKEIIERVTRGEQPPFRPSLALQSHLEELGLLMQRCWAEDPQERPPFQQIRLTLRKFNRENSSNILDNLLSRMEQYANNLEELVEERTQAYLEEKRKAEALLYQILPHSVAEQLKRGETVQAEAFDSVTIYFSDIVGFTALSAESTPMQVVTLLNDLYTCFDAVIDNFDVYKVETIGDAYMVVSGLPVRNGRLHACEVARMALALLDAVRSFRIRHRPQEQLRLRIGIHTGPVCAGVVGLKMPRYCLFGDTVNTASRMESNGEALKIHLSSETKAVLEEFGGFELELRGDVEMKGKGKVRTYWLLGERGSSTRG
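Compound pre-incubated 30 min at room temperature on GloSensor-loaded HEK293 cells stably carrying hNpr1 and the pGS-40F cGMP biosensor. Stimulation uses hNppA at 0.1 nM final; luminescence is taken at baseline and 20 min post-agonist.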
NIH3T3 tox – NIH 3T3 cell cytotoxicity; 94,000 tested, 4.3% active; NIH 3T3 viability, CellTiter-Glo ATP luminescence, 48-72 h; Potency, µM (titrated, usually from 96.7 µM), for inactives: at the highest dose activity change, negative = cytotoxicity, usual class: inhibitors; also: nearly all actives have a fitted effect of over 55% in size
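NIH 3T3 cells at 400 cells/well received 23 nL of compound by pintool and were incubated 48 or 72 h at 37 °C. Viability was read as ATP-coupled CellTiter-Glo luminescence.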
GPT2 inhibitor – inhibitors of human GPT2 alanine aminotransferase. Recombinant GPT2, coupled pyruvate oxidase/HRP Amplex Red fluorescence. Q8TD30. 100,000 tested, 0.25% active. AID 1671188. Potency, µM (series often up to 57.7 µM), for inactives: top-dose activity change, negative = inhibition, usual class: inhibitors; also: nearly all actives have a fitted effect of over 60% in size
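Inhibition is scored from Amplex Red fluorescence generated when pyruvate oxidase and HRP act on pyruvate released by GPT2. Reactions contain 10ng/uL enzyme, 250uM a-KG and 2mM L-alanine and run 30 min at room temperature.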
FLuc inh – Photinus pyralis luciferase inhibition; 76,000 tested, 2.5% active; Potency, µM (highest dose often 115 µM), usual class: inhibitors; purified P. pyralis luciferase, luminescence, biochemical; P08659; also: nearly all actives have a fitted effect of over 65% in size
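Inhibitors were tested against purified firefly luciferase in a biochemical, low-substrate format (both substrates at 10uM) and luminescence measured with a CCD imager.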
HEK293 tox – cytotoxic compounds in HEK 293 cells; HEK 293 viability, ATP luminescence (CellTiter-Glo), 48-72 h; 94,000 tested, 6.6% active; AID 1345083; Potency, µM (doses to about 115 µM), for inactives: at the highest dose activity change, negative = cytotoxicity, hits mostly inhibitors; also: nearly all actives have a fitted effect of over 60% in size
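Cytotoxicity was scored by loss of ATP-coupled luminescence (CellTiter-Glo) in HEK 293 cells. Compound treatment ran 48 or 72 hr at 37 degree Celsius, 5% CO2, 95% humidity.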
Starred values were filed as active, the others as inactive; ! = repeats disagree; [ ] = another dose, or the depositor's remark. Unless noted, calls follow the shape of the dose curve; as a rule, active = well fitted curve in the direction sought with a large enough effect; inconclusive = small, poorly fitted or top-dose-only effect, or another doubt; inactive = no such curve, though single readings can be large; an effect the other way counts as inactive or inconclusive. % is scaled to controls: 0 for no effect and ±100 for the full control effect; potency is read from the fitted curve at half-maximal effect.

How did COc1ccccc1C(=O)N1CCCC2(CN[S+](=O)([O-])c3cccnc3N2)C1 (stereo unspecified) do in these assays?
NIH3T3 tox: 5%; HEK293 tox: inactive

How did O=C(c1ccc(C(F)(F)F)cc1)N1CCc2nc(-c3ccc(Cl)cc3)nc(-c3ccccc3)c2C1 do in these assays?
hNpr1 antagonist: 7%; NIH3T3 tox: -18%; GPT2 inhibitor: -9%; FLuc inh: inactive; HEK293 tox: 20µM*

What do the screens show for `c1ccc(Cn2cc(CN3CCCOCC3)c(-c3cc4ccccc4o3)n2)cc1`?
hNpr1 antagonist: 1%; NIH3T3 tox: inconclusive; GPT2 inhibitor: inactive; FLuc inh: 35µM*; HEK293 tox: inconclusive

How did Cc1ccc(NC(=O)N2Cc3[nH]cnc3C[C@H]2c2nc(C(C)C)no2)cc1 do in these assays?
hNpr1 antagonist: 6%[70.6 µM]; NIH3T3 tox: -13%[174 µM]; GPT2 inhibitor: inactive; FLuc inh: inconclusive; HEK293 tox: 4%[172 µM]

Results for NC1CC(c2cc(N3CCN(CCOc4ccccc4)CC3)ncn2)C1 (stereo unspecified) ?
hNpr1 antagonist: -24%; NIH3T3 tox: inconclusive; GPT2 inhibitor: 0%; FLuc inh: inactive; HEK293 tox: 22µM*

What do the screens show for `O=C(CCC1CCN(C(=O)[C@H]2C[C@@H]3C=C[C@H]2C3)CC1)N1CCC(Cc2ccccc2)CC1`?
hNpr1 antagonist: inconclusive; NIH3T3 tox: inconclusive; GPT2 inhibitor: inconclusive; FLuc inh: inactive; HEK293 tox: 45µM*

Results for C=CC(C)(O)C(O)CC1C(C)(O)C(O)C(O)C2C(C)(C)CCCC21C (stereo unspecified) ?
GPT2 inhibitor: inactive

What do the screens show for `Cn1ncc2c(C(=O)NCC(F)F)cc(-c3ccccc3C(F)(F)F)nc21`?
NIH3T3 tox: inconclusive; HEK293 tox: -9%

What do the screens show for `COc1cccc([S+](=O)([O-])NC2CCN(c3ccc4nnc(-c5ccccc5)n4n3)CC2)c1`?
NIH3T3 tox: 14µM*; HEK293 tox: 25µM*

Results for Fc1ccc(-c2ccc3ncc(Nc4ccc(Cl)cn4)n3n2)cc1 ?
hNpr1 antagonist: -23%[70.6 µM]; NIH3T3 tox: 100µM*; GPT2 inhibitor: inactive; FLuc inh: inactive; HEK293 tox: 100µM*

What do the screens show for `O=C(NC1CC1)c1ccc2nnc(Cc3ccc(Cl)cc3)n2c1`?
NIH3T3 tox: inconclusive; GPT2 inhibitor: inactive; HEK293 tox: inconclusive

How did Cc1nn(-c2ccccc2)c2c1C(C(C)C)N(C1CN(C(=O)Cc3ccccn3)C1)C2=O (stereo unspecified) do in these assays?
NIH3T3 tox: -36%; HEK293 tox: inconclusive

Results for O=C(C1CCCN(c2nc(-c3ccccc3)nc3c2CCC3)C1)N1CCNCC1 (stereo unspecified) ?
hNpr1 antagonist: 0%; NIH3T3 tox: inconclusive; GPT2 inhibitor: 1%; FLuc inh: inactive; HEK293 tox: inconclusive

What do the screens show for `O=C1NCc2ccccc2CC12CCCN2Cc1ccc(F)cc1` (stereo unspecified)?
NIH3T3 tox: 1%; GPT2 inhibitor: -17%; HEK293 tox: -4%

Results for COc1ccc2[nH]c(C[C@@H]3C[C@@H](C(C)C)[C@H](CN(Cc4ccccn4)Cc4ccccn4)C=C3C)nc2n1 ?
hNpr1 antagonist: -13%; NIH3T3 tox: inconclusive; GPT2 inhibitor: -21%; FLuc inh: inactive; HEK293 tox: inconclusive

How did COc1ccc(-c2cc(N3CCCN(C(=O)c4cccc(F)c4)CC3)n[nH]2)cc1 do in these assays?
hNpr1 antagonist: -1%; NIH3T3 tox: -8%; GPT2 inhibitor: inactive; FLuc inh: inactive; HEK293 tox: inconclusive

What do the screens show for `COc1ccccc1-c1cc(C(=O)NCC2CCCCC2)c2cnn(C)c2n1`?
NIH3T3 tox: -17%; HEK293 tox: -2%

What do the screens show for `CC(C)CNC(=O)c1ccc2c(c1)NC(C)(COCC1CC1)CO2` (stereo unspecified)?
hNpr1 antagonist: -2%[70.6 µM]; NIH3T3 tox: inconclusive; GPT2 inhibitor: inactive; FLuc inh: inactive; HEK293 tox: inconclusive

What do the screens show for `OC[C@@H]1CN(Cc2ccc(F)cc2)C[C@H]1c1nc(-c2ccncc2)no1`?
hNpr1 antagonist: 14µM*; NIH3T3 tox: inconclusive; GPT2 inhibitor: -21%; FLuc inh: inconclusive; HEK293 tox: inconclusive

Results for O=C(c1cccc(F)c1)N1CCCC(Cc2noc(-c3ccccc3)n2)C1 (stereo unspecified) ?
hNpr1 antagonist: -9%; NIH3T3 tox: 32µM*; GPT2 inhibitor: -36%; FLuc inh: inactive; HEK293 tox: inconclusive

How did CCNC(=O)[C@@H]1C[C@H](NC(=O)c2cccc(-c3ccc(F)cc3)c2)CN1C do in these assays?
hNpr1 antagonist: 1%; NIH3T3 tox: -28%; GPT2 inhibitor: inactive; FLuc inh: 35µM*; HEK293 tox: inconclusive

How did COc1ccccc1-c1cccc(CN2CCC(NC(=O)c3ccccc3C)CC2)c1 do in these assays?
NIH3T3 tox: inconclusive; HEK293 tox: 45µM*

How did COc1ccc(-c2noc([C@@H]3Cc4nc[nH]c4CN3C(=O)CCC(=O)O)n2)cc1 do in these assays?
hNpr1 antagonist: -8%[70.6 µM]; NIH3T3 tox: -28%[174 µM]; GPT2 inhibitor: inconclusive; FLuc inh: inactive; HEK293 tox: -13%[172 µM]

Results for COc1ccc(-c2ccc(C(=O)N3CCN(C(=O)Nc4ccccc4)CC3)cc2)nn1 ?
NIH3T3 tox: -20%; HEK293 tox: -18%

What do the screens show for `COc1ccccc1-c1cnc(Nc2cccc(N[S+](C)(=O)[O-])c2)c2c1CCO2`?
hNpr1 antagonist: 32µM*; NIH3T3 tox: 20µM*; GPT2 inhibitor: inactive; FLuc inh: inconclusive; HEK293 tox: 40µM*

What do the screens show for `C[C@H]1[C@@H]2[C@@H](O)C([C@H](C)C(=O)NCc3ccc(F)cc3)CC[C@@]2(C)CC[C@@H]1NC(=O)c1ccccc1` (stereo partly specified)?
hNpr1 antagonist: -2%; NIH3T3 tox: inconclusive; GPT2 inhibitor: 0%; FLuc inh: inactive; HEK293 tox: 40µM*

Results for COc1cccc(NC(=O)c2ccc3c(c2)NC(C)(CNc2ccccc2)CO3)c1 (stereo unspecified) ?
hNpr1 antagonist: inconclusive; NIH3T3 tox: 28µM*; GPT2 inhibitor: 0%[88.5 µM]; FLuc inh: inconclusive; HEK293 tox: 40µM*

How did O=C(c1cnccn1)N1CCC2(CC1)NCCc1c2[nH]c2ccccc12 do in these assays?
hNpr1 antagonist: 3%; NIH3T3 tox: -22%; GPT2 inhibitor: 2%; FLuc inh: inactive; HEK293 tox: -18%

Bioassay records: PubChem, National Center for Advancing Translational Sciences (NCATS)
